Measured values from PubChem BioAssay (NCI).
This is part of a sample that, as a whole, favours compounds with a hit. Of some 83,000 tested, about 20% had one in any assay.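 Step 1: grow cells in 96-well plates. Step 2: add test compound at a single concentration. Step 3: incubate 48 h. Step 4: record percent growth.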 Unmarked numbers belong to inactive results. Activity calls are given as the source filed them. Rule for the calls: active = growth percent below 10; inactive = the rest.

test system: SR leukemia; assay: NCI-60 one-dose screen, 48 h (100 = growth as untreated, 0 = no growth, -100 = all killed); conditions: 10 µM unless noted

| SMILES | growth |
| --- | --- |
| Brc1ccc(-c2nc3ccccc3s2)cc1 | 86.9% |
| c1cc[c]([Bi]([c]2ccccc2)[c]2ccccc2)cc1 | 102% |
| O=C1/C(=N\c2cc(=O)[nH]n2S(=O)(=O)c2ccccc2)Nc2ccccc21 | 89.7% |
| COc1ccc(/C=C/C(=O)/C=C/c2cc3ccccc3[nH]c2=O)cc1 | -2.08% (active) |
| C/C=C/C/C=C/[C@H](C)C[C@H](O)[C@@H]1C[C@@H]2O[C@H]2/C=C/[C@@H]2OC(C)(C)O[C@H]2/C=C/C[C@H](C)CC(=O)O1 | 18.8% |
| COC1(OC)N=C(N)C2(C#N)C3(C(=O)Nc4ccccc43)C12C#N (configuration not stated) | 6.82% (active) |
| C/C=C/C/C=C/[C@H](C)C[C@H](O)[C@@H]1C[C@@H]2O[C@H]2/C=C/[C@H](O)[C@@H](O)/C=C/C[C@H](C)CC(=O)O1 | 69.9% |
| COc1cc(-c2nc3c(c(C)nc4c3nnn4-c3ccccc3)c(=O)o2)cc(OC)c1OC | 108% |
| CCC(C)C1NC(=O)C(CC(C)C)NC(=O)C(C)NC(=O)C(C(C)C)NC(=O)C(CCCCN)NC(=O)C(CC(C)C)NC(=O)C(C(C)C)NC(=O)[C@H](C)NC(=O)C(C(C)CC)NC(=O)C(CCCN=C(N)N)NC(=O)C(CCCCN)NC(=O)C(CCCN=C(N)N)NC(=O)C(CCCCN)NC(=O)C([C@H](C)CC)NC(=O)C(CCCCN)NC1=O (some centres not stated) | 2.37% (active) |
| COc1ccc(-c2nc(SCC(C)C)nc(Nc3ccc(C(=O)O)cc3)c2C#N)cc1 | 82.5% |
| O=S(=O)(O)CCI | 116% |
| Nc1nc2c(c3cnccc13)C(c1cccc(Cl)c1)Cc1cnccc1-2 (configuration not stated) | 19.5% |
| Oc1ccccc1\C=N/N=C/C=C/c1ccccc1 | 71.9% |
| COC(=O)c1ccc2[nH]c(O)c(C(=Nc3ccc(N(C)C(=O)CN4CCN(C)CC4)cc3)c3ccc(N)cc3)c2c1 | 3.76% (active) |
| CC(C)OC(=O)c1ccc2n1CCCc1cnc(Nc3ccccc3)nc1-2 | 35.4% |
| CC(=O)Nc1ccc(C(=O)/C=C/c2ccc(N(C)C)cc2)cc1 | 96.6% |
| CCOC(=O)C1=C(c2ccccc2)NC(=O)NC1CN1C(=O)c2ccccc2C1=O (configuration not stated) | -32.9% (active) |
| CC/C(=N\Nc1nc2ccccc2n1C)c1ccccn1 | 3.71% (active) |
| CCCCCCC(C)N(CC(C)(C)O)C(=O)c1ccc([N+](=O)[O-])cc1 (configuration not stated) | 89.5% |

| SMILES | growth |
| --- | --- |
| O=C1C(=O)c2ccccc2C(O)=C1CCCc1ccc(Oc2ccccc2)cc1 | 94.5% |
| C=C[C@]1(C)C=C2C(=O)[C@@]3(O)OC[C@@]4(CCCC(C)(C)C43O)C2(O)C(O)C1 (some centres not stated) | -14.4% (active) |
| COc1ccc(/C=C2\CCCC3=C2N=C2SC=NN2C3c2ccc(OC)c(OC)c2)cc1OC (configuration not stated) | 34.3% |
| CC(C)(C)c1ccc(OCCOC(=O)CBr)cc1 | 44.7% |
| c1cc(C2CCCCC2)ccc1OCCCCCCN1CCNCC1 | -4.39% (active) |
| CCOC(=O)c1c2c(cn1Cc1ccccc1)-c1oncc1CC2 | 91.8% |
| C/C(=N\Nc1cccc(Cl)n1)c1ccccn1 | 6.31% (active) |
| CC(=O)c1ccc2c(c1)c1ccccc1n2C | 77.9% |
| CCCCN(CCCC)CCCNc1c2c(nc3ccc(Cl)cc13)CCCC2 | 75.8% |
| COc1ccc(Cn2cc3c(c2)-c2oncc2CC3)cc1OC | 16.8% |
| C/C(=N\Nc1ccc(Cl)cn1)c1ccccn1 | 4.86% (active) |
| NC(=O)c1c(Nc2ccccc2)nn2cc(-c3nc4ccccc4s3)c(N)nc12 | 82.8% |
| COC(=O)c1ccc2[nH]c(O)c(C(=Nc3ccc(N(C)C(=O)CN4CCN(C)CC4)cc3)c3cccc(OC)c3)c2c1 | -3.85% (active) |
| Cc1nc2c(nnn2-c2ccccc2)c2nc(-c3ccc(Cl)cc3)oc(=O)c12 | 103% |
| Clc1ccc(N/N=C(/c2ccccc2)c2ccccn2)nc1 | 26.1% |
| COc1ccc(-c2nnc(SCC(=O)Nc3ccc(C(=O)/C=C/c4cc(OC)c(OC)c(OC)c4)cc3)n2-c2ccccc2)cc1OC | 75% [100 µM] |
| CCc1ccc(C(=Nc2ccc(N(C)C(=O)CN3CCN(C)CC3)cc2)c2c(O)[nH]c3ccc(C(=O)OC)cc23)cc1 | -27.7% (active) |
| Cc1ccc(C(C)C)c(OCc2ccc(C(=O)N/N=C/c3cccc(O)c3O)cc2)c1 | 9.44% (active) |
